In PubChem BioAssay (NCI):
About 83,000 compounds went through this panel and 20% of them were active in at least one assay; those are over-represented in the sample as a whole.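 In brief: 96-well plates, 48 h treatment, single concentration, percent growth endpoint.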 Activity calls are given as the source filed them. Rule for the calls: active = growth percent below 10; inactive = the rest.

tested on: MDA-MB-468 breast; experiment: NCI-60 one-dose screen, 48 h (100 = growth as untreated, 0 = no growth, -100 = all killed); conditions: 10 µM unless noted

Row | Compound | growth
1 | COc1cccc(C2(C)Nc3ccccc3-c3nc4ccccc4n32)c1 (stereo not given) | 109% (inactive)
2 | Fc1ccc2nc(-c3cnn4cccnc34)sc2c1 | -2.57% (active)
3 | Cc1ccc(S(=O)(=O)OCC#CCOS(=O)(=O)c2ccc(C)cc2)cc1 | -25.3% (active)
4 | N[C@@H](Cc1ccccc1)[C@@H](O)C(=O)NCc1ccc(F)cc1 | 114% (inactive)
5 | COc1ccc(C(=O)/C=C/c2ccccc2)cc1S(N)(=O)=O | 66.1% (inactive)
6 | CN1CCN(Cc2ccc(NC(=O)c3nc4ccc5[nH]ncc5c4c4c3CCC4)cc2C(F)(F)F)CC1 | -59.2% (active)
7 | COc1ccccc1NC(=O)c1cc2cc(Br)ccc2cc1O | -9.27% (active)
8 | N#CC1C=Cc2c(ccc3ccccc23)N1C(=O)c1ccccc1 (stereo not given) | -10.5% (active)
9 | CC(=O)OCC(=O)[C@@]1(O)[C@H](C)C[C@H]2[C@@H]3C=C(C)C4=Cc5c(cnn5-c5ccc(F)cc5)C[C@]4(C)[C@H]3[C@@H](O)C[C@@]21C | -22.6% (active)
10 | COc1ccc(-c2nnc3n(C)c(=O)c4ccccc4n23)cc1N | -6.61% (active)
11 | CN(CCCNC(=O)CCOCCOCCOCCNC(=O)Cc1ccc2ccc3cccc4ccc1c2c34)CCCNc1cc(-c2ccc3ccccc3c2)nc2ccccc12 | -92.2% (active)
12 | CC(=O)Nc1ccc(-c2ccc3c(c2)NC(=O)/C3=C\c2ccc[nH]2)cc1 | -7.08% (active)
13 | COc1ccccc1N1CCCCC1 | 118% (inactive)
14 | CCOC(=O)c1sc(-c2ccc(OS(=O)(=O)c3cccs3)c(C=O)c2)nc1C | -15.4% (active)
15 | Cc1cccc(C)c1Nc1nnc(-c2ccc(F)cc2)o1 | 102% (inactive)
16 | C=CCN=c1sc2c(n1NC(=O)c1cc3ccc1CCc1ccc(cc1)CC3)C(=O)c1ccccc1C2=O | -30.1% (active)
17 | COc1ccc(Nc2nc(N/N=C/c3ccc(O)cc3)nc(Nc3ccc([N+](=O)[O-])cc3)n2)cc1 | 117% (inactive)
18 | O=C1/C=C/[C@@H](O)[C@@H]2C[C@@H](O)C[C@H]2/C=C/CCC[C@H](CCc2ccc3ncccc3c2)O1 | -5.95% (active)
19 | O=C(O)c1ccc(-n2cc(/C=N/Nc3ccccc3)c(-c3ccc(F)cc3F)n2)cc1 | 89.3% (inactive)
20 | CN(C)c1ccc(C(=O)OCCCCCCl)cc1 | 95.3% (inactive)

Row | Compound | growth
21 | COc1cc2cc(NCc3cccc(Cl)c3)nc(C)c2cc1OC | 46.6% (inactive)
22 | CC(=O)OC(c1ccccc1)C1CCOC1=O (stereo not given) | 80.8% (inactive)
23 | Nc1n[nH]c2cccc(C#Cc3cccc(C(=O)Nc4cc(CN5CCOCC5)cc(C(F)(F)F)c4)c3)c12 | 89.7% (inactive)
24 | c1cc(OCCN2CCCCCC2)ccc1CNc1ccc2nc(CCC3CCCCC3)[nH]c2c1 | 58.2% (inactive)
25 | CCCCn1sc(=O)n(Cc2ccc(CNC(=O)OCc3ccc4c(Br)cc(Br)c(O)c4n3)cc2)c1=O | 27.3% (inactive)
26 | CCCCCC(=O)Oc1ccc(/C(=C(\C)c2ccccc2)c2ccc(OCCN3CCCCC3)cc2)cc1 | 75.7% (inactive)
27 | CNc1cc2nc3cc(NC)c(C)cc3cc2cc1C | -11.5% (active)
28 | Fc1cc2[nH]ncc2c2c3c(c(-c4cn[nH]c4C(F)(F)F)nc12)C1CCC3C1 (stereo not given) | 11.5% (inactive)
29 | COc1cc(/C=C2\CN(C)C/C(=C\c3cc(CN4CCCC4)c(O)c(OC)c3)C2=O)cc(CN2CCCC2)c1O | 41.8% (inactive)
30 | COc1ccc(-c2nc(-c3nc4ccc(OC)cc4[nH]3)c3ccccn23)cc1 | 72.2% (inactive)
31 | O=C(CCCCCCCCC(=O)N/N=C\c1ccccc1O)N/N=C\c1ccccc1O | -28.4% (active)
32 | C#CC[C@@H]1C[C@]2(C)[C@H]3CC[C@@H]4[C@H]5C(C(=C)C)CC[C@]5(C(=O)NCCN(CCN)CCN)CC[C@@]4(C)[C@]3(C)CC[C@H]2C(C)(C)[C@H]1OC(C)=O (stereo not given in full) | -25.4% (active)
33 | O=C(/C=C/c1cccc(Br)c1)c1ccccc1 | 84.9% (inactive)
34 | C=C1C(=O)O[C@H]2[C@H]1CCC(/C=N/c1ncc(Br)cc1N)=C\CC[C@@]1(C)O[C@@H]21 | -51% (active)
35 | CC(=O)NNC(=S)/N=C\C(C(=O)c1ccccc1)=C(/O)c1ccccc1 | 114% (inactive)
36 | c1ccc(CNc2nc(Nc3ccccc3)nc3ccccc23)cc1 | 13.2% (inactive)
37 | COc1ccc(C(=O)N2C=Cc3ccccc3C2C#N)cc1 (stereo not given) | 82.9% (inactive)
38 | CC(C)=CC(=O)OC(=O)C=C(C)C | 92.9% (inactive)
39 | O=Nc1ccc(O)c(=O)cc1 | -53.1% (active)
40 | CC(=O)Nc1nc(C)c(-c2csc(Nc3ccccc3)n2)s1 | 4.66% (active)
